Source: PubChem BioAssay (Broad Institute)
NSD2 inh: NSD2 (human) methyltransferase inhibition. inhibition, % at 12.5 µM. 310,000 tested, 0.54% active. AID 743445. NSD2 peptide methylation, AlphaScreen, 120 min; in the data active = inhibition above about 50%
MLL AF4-AF9 inh: blocks AF4 peptide binding to human AF9; P42568; AlphaScreen, biotin-AF4 peptide binding to FLAG-AF9; inhibition, % at 10 µM; 350,000 tested, 0.47% active;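 active = every replicate reaching a set inhibition limit, whatever the replicate mean, cut at about 25% in these data; inconclusive = mean inhibition reaches that limit but some replicates miss it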;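 also: 0% = plate neutral control median and 100% = total signal loss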
CASP6 VEID inh: caspase-6 (human) enzyme inhibition; P55212; purified caspase-6, Z-VEID-R110 cleavage fluorescence; inhibition, % at 12.5 µM; 350,000 tested, 0.53% active; AID 686996;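 active = mean inhibition across replicates at least about 35%, with every replicate also reaching that limit, limit read from the data; inconclusive = only one of the two criteria met; inactive = neither criterion met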;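 also: 0% = median of neutral control wells and 100% = no fluorescence left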
Target sequence (P55212 24-179 limits assumed): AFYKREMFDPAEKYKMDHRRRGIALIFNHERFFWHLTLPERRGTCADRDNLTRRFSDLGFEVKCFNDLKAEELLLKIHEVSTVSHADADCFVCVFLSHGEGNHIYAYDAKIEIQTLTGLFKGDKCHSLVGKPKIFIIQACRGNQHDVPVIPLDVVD
Target sequence (P55212 194-293 limits assumed): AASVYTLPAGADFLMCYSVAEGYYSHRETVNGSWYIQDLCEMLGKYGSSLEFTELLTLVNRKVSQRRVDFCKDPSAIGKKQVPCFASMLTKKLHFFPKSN
rRNA inh HTS: selective bacterial rRNA inhibition in E. coli | 350,000 tested, 1.6% active | E. coli WT GFP vs humanized-ribosome RFP mutants, fluorescence, 24 h; active compounds read low; DMSO median 0, no signal -100 | GFP signal change (wild-type ribosome), % (no concentration beside the values);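 active = significant combined selectivity score with lowered wild-type GFP, culture density cut under 30%, mutant RFP and density less affected; inactive = any of these conditions unmet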
RAD52 anneal inh: RAD52 (human) annealing inhibition; recombinant RAD52 DNA annealing, FRET fluorescence; inhibition, % at 18.7 µM; 360,000 tested, 0.46% active; AID 651710;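 active = every replicate showing at least 50% inhibition; inconclusive = mean inhibition at least 50% but not in every replicate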
An asterisk follows results filed as active; ? = inconclusive; · = no result shown; ! = not active in a repeat. Only some compounds are listed: those with a hit (about 2.5% of all), similar ones and a draw of the others.

SMILES	NSD2 inh	MLL AF4-AF9 inh	CASP6 VEID inh	rRNA inh HTS	RAD52 anneal inh
C[C@H]1CN([C@@H](C)CO)C(=O)c2cc(NS(=O)(=O)c3cccs3)ccc2O[C@@H]1CN(C)S(=O)(=O)c1ccccc1	·	-1.0	1.7	-1.9	-14.9
COc1ccc2c3c([nH]c2c1)[C@@H](CO)N(C(=O)c1cccc(F)c1)CC31CN(S(=O)(=O)c2cccs2)C1	·	·	·	-4.9	·
CN(C)C(=O)C[C@H]1CC[C@@H](NC(=O)C2CC2)[C@H](CO)O1	·	-1.5	-2.3	-0.5	1.1
Cc1ccc(CNC(=O)C2CCN(S(=O)(=O)c3ccc4c(c3)CC(C)N4C(=O)C3CC3)CC2)cc1 (centres undefined)	-3.8	1.9	1.2	-28.0*	-5.5
O=C1C=C(/C=C/c2ccccc2)C[C@@H](c2ccc(F)cc2)C1	·	8.6	0.9	-30.0	-8.3
COc1ccc(-c2nc3ccc(C)cn3c2CC2CCCCC2)cc1OC	·	8.9	0.4	-29.4*	-58.1
COC(=O)c1c(C(=O)OC)c(-c2ccc(C)cc2)n2c1CCC2	-1.6	·	·	·	·
CCCNC(=O)N1CC2(CCN(C(=O)c3cnccn3)CC2)c2c([nH]c3cc(OC)ccc23)[C@H]1CO	·	-0.8	-0.6	-0.1	5.4
Cc1csc(NC(=O)CSc2nc3[nH]c(=O)cc(O)c3s2)n1	-9.3	-9.3	-0.6	0.3	-6.6
Cc1nc(-c2ccc(NC(=O)c3ccccc3C)cc2)cs1	2.1	-1.5	-2.2	-27.2*	-1.5
CCCN1C[C@@H](C)[C@H](OC)CN(C)C(=O)c2ccc(NC(=O)c3ccccc3F)cc2OC[C@@H]1C	·	0.0	·	-3.8	-5.6
CN(C)S(=O)(=O)c1ccc(Cl)c(NC(=O)CSc2nnnn2-c2ccc(O)cc2)c1	1.5	2.3	0.4	-29.4*	-85.0
O=C1C=CC2=C3c4cc(O)c(O)cc4CC3(O)COC2=C1O (centres undefined)	·	2.2	84.9*	·	-2.8
O=C(NN=Cc1ccc2c(c1)OCO2)NN=Cc1ccc2c(c1)OCO2	2.8	-3.6	0.3	-21.4*	-11.6
COc1cccc(OC)c1C(=O)Nc1sc2c(c1C(N)=O)CCN(Cc1ccccc1)C2	·	10.4	-3.4	4.6	-140.7
Nc1cc(C(Cl)=C(Cl)Cl)c(S(N)(=O)=O)cc1S(N)(=O)=O	·	-0.5	76.3*	-3.3	-18.3
C[C@@H]1CN([C@H](C)CO)C(=O)c2c(c3ccccc3n2C)-c2ccccc2CO[C@@H]1CN(C)C(=O)[C@H](Cc1ccccc1)N(C)C	·	7.4	1.7	2.6	51.1*
CCCCCCSc1ccc([C@@H]2[C@H]3C(=O)N(CC)C(=O)[C@H]3[C@]3(C(=O)OC)CCCCN23)cc1OC	·	47.5*	0.1	7.1	-195.0
COCC(=O)N(C)C[C@@H]1Oc2cc(C#CC3CCCC3)ccc2S(=O)(=O)N([C@H](C)CO)C[C@@H]1C	·	·	·	-3.0	·
O=c1[nH]c(C2CCN(S(=O)(=O)c3ccc4c(c3)OCCO4)CC2)nc2c1nnn2Cc1c(F)cccc1Cl	-2.5	1.6	-1.1	-8.1	-8.9
CCN(CC)CCOC(=O)c1ccc([N+](=O)[O-])cc1	4.1	0.6	-0.6	3.1	-11.0
C[C@@H]1CN([C@@H](C)CO)C(=O)c2cc(NS(=O)(=O)c3ccc(F)cc3)ccc2O[C@@H](C)CCCCO[C@@H]1CN(C)C(=O)CCCN(C)C	·	2.0	0.0	2.5	6.6
C[C@@H]1CN([C@@H](C)CO)S(=O)(=O)c2ccc(C#CC3CC3)cc2O[C@H]1CN(C)Cc1ccccc1	·	4.0	-5.0	-3.0	-14.5
COc1ccc(CCCC(=O)N/N=C\c2cccs2)cc1	-2.0	2.1	-2.1	-22.9*	4.8
O=C(NCc1ccco1)c1ccc(COc2ccccc2Cl)cc1	-0.9	·	·	·	·
O=C(COc1cccnc1[N+](=O)[O-])N1N=C(c2ccc(Cl)cc2)CC1c1ccco1 (centres undefined)	1.2	5.8	-1.7	-19.7*	-9.7
